Results from PubChem BioAssay (Tox21).
Records with an inconclusive call do not appear. Unmarked numbers belong to inactive results. Active and inactive are the calls of the source. Calls come from the whole dose curve.

assay: qHTS assay to identify small molecule agonists or antagonists of the thyroid stimulating hormone receptor (TSHR) signaling pathway - wild type cell line counter screen (AID 1259384); details: HEK293 wild type, cAMP HTRF counter-screen, stronger effect = higher value; series mostly up to 92.4 µM
From the text: U.S. Tox21 Program National Center for Advancing Translational Sciences [NCATS] NIH Chemical Genomics Center [NCGC] U.S. Environmental Protection Agency [EPA] National Institutes of Environmental Health Sciences [NIEHS] National Toxicology Program [NTP] U.S. Food and Drug Administration [FDA] Tox21 Assay Overview: TSHR is the receptor for thyrotropin (thyroid stimulating hormone or TSH), a member of the glycoprotein hormone family. TSH is released by the anterior pituitary gland and is the main regulator of thyroid gland growth and development. Upon binding circulating thyrotropin, a G-protein signal cascade activates adenylyl cyclase and […] cAMP concentration is increased. cAMP is a key second messenger involved extensively in cellular signal transduction pathways associated with the majority of G-protein coupled receptors (GPCRs). The activation of these GPCRs by neurotransmitters, lipids, nucleotides, peptides and hormones results in the activation or the inhibition of plasma membrane-bound adenylate cyclase through heterotrimeric G-proteins. A cell-based TSHR-Hek293 assay can be used to identify TSHR agonists. To eliminate the false positive compounds identified from screening a cell-based TSHR-Hek293 cell line, cAMP assay in a wild type Hek293 cells was used as a counter screening.
Tox21 Assay Protocol Summary: Hek293 cells (wild type) were dispensed at 800 cells/4 uL/well in 1536-well white plates using a Multidrop dispenser. After the assay plates were incubated at a 37 C/5% CO2 incubator for 18 hrs, 23 nL of compounds dissolved in DMSO, positive controls or DMSO only was transferred to the assay plate by a pin tool, followed by 1 ul medium containing Ro20-1724. After 30 min of incubation at room temperature, 2.5 ul/well of cAMP-d2 and 2.5 ul/well of anti-cAMP-cryptate were added respectively into the assay plates using a Flying Reagent Dispenser. The plates were incubated at room temperature for 1 hr. The fluorescence intensity in the plates was measured using an Envision plate reader. Each test compound was measured at 15 concentrations and in triplicates.
% is set by controls: 0 for no effect and ±100 for the full control effect.

Which outcome does the source give for `BrC(Br)C(Br)(Br)Br` here?
The outcome was “inactive”.

For `COc1ccc(/C(=C/C(=O)N2CCOCC2)c2ccc(Cl)cc2)cc1OC`, which outcome is on record?
Its outcome is “inactive”.

With `OC(c1ccc(Cl)cc1)(c1ccc(Cl)cc1)C(Cl)(Cl)Cl` as the compound, how does the outcome read?
Its outcome is “inactive”.

For `CCCCCCCCCBr`, which outcome is on record?
Its outcome is “inactive”.

With `[Cl][Sn]([c]1ccccc1)([c]1ccccc1)[c]1ccccc1` as the compound, how does the cAMP activity change read?
Its cAMP activity change is 23.5% [at 18.9 µM].

With `C[C@]12CC[C@H](O)C[C@H]1CC[C@@H]1[C@@H]2C[C@@H](O)[C@]2(C)[C@@H](C3=CC(=O)OC3)CC[C@]12O` as the compound, how does the outcome read?
The outcome was “inactive”.

With `Cc1cc(C)cc(OP(=O)(Oc2cc(C)cc(C)c2)Oc2cc(C)cc(C)c2)c1` as the compound, how does the outcome read?
The outcome was “inactive”.

With `CC(C)CCCCCCCOP(=O)(Oc1ccccc1)Oc1ccccc1` as the compound, how does the outcome read?
Its outcome is “inactive”.

Which outcome does the source give for `Nc1ccc([N+](=O)[O-])cc1Cl` here?
The outcome was “inactive”.

For `COCC(=O)N(c1c(C)cccc1C)[C@H](C)C(=O)OC`, which outcome is on record?
The outcome was “inactive”.

Which outcome does the source give for `CCCN(CC)CC1COC2(CCC(C(C)(C)C)CC2)O1` (stereo not given) here?
Its outcome is “inactive”.

For `BrCBr`, which outcome is on record?
Its outcome is “inactive”.

For `Oc1cccc(-c2ccccc2)c1`, which outcome is on record?
Its outcome is “inactive”.

For `CC(C)OC(=S)S`, which outcome is on record?
Its outcome is “inactive”.

With `C[C@@H]1O[C@@H](O[C@@H]2C=C3CC[C@@H]4[C@H](CC[C@]5(C)[C@@H](c6ccc(=O)oc6)CC[C@]45O)[C@@]3(C)CC2)[C@H](O)[C@H](O)[C@H]1O` as the compound, how does the outcome read?
Its outcome is “inactive”.

With `Fc1ccc(Oc2ccnc3cc(Cl)cc(Cl)c23)cc1` as the compound, how does the outcome read?
The outcome was “inactive”.

For `c1cc[c]([Sb]([c]2ccccc2)[c]2ccccc2)cc1`, which outcome is on record?
Its outcome is “inactive”.

Which outcome does the source give for `CC1(C)CN=C(NN=C(/C=C/c2ccc(C(F)(F)F)cc2)/C=C/c2ccc(C(F)(F)F)cc2)NC1` here?
The outcome was “inactive”.

With `CC(C)(COCC1CO1)COCC1CO1` (stereo not given) as the compound, how does the outcome read?
The outcome was “inactive”.

With `Clc1ccc(-c2ccccc2)cc1` as the compound, how does the outcome read?
The outcome was “inactive”.

Which outcome does the source give for `C=CCOC(N)=O` here?
Its outcome is “inactive”.

With `ClC1=C(Cl)C2(Cl)C3C(Cl)C=CC3C1(Cl)C2(Cl)Cl` (stereo not given) as the compound, how does the outcome read?
Its outcome is “inactive”.

With `CC(c1ccc(O)cc1)c1ccc(O)cc1` as the compound, how does the outcome read?
The outcome was “inactive”.

With `CC(O)C#N` (stereo not given) as the compound, how does the outcome read?
Its outcome is “inactive”.

Which outcome does the source give for `O=C(Cl)c1ccc(Cl)cc1` here?
Its outcome is “inactive”.

For `O=C(CBr)c1ccc(O)cc1`, which outcome is on record?
Its outcome is “inactive”.

For `C[C@]12Cc3nonc3C[C@@H]1CC[C@@H]1[C@@H]2CC[C@@]2(C)[C@H]1CC[C@]2(C)O`, which outcome is on record?
Its outcome is “inactive”.

With `CC(C)CC(C)(c1ccc(O)cc1)c1ccc(O)cc1` as the compound, how does the outcome read?
Its outcome is “inactive”.

Which outcome does the source give for `CCOC(=O)c1ccccc1S(=O)(=O)NC(=O)Nc1nc(Cl)cc(OC)n1` here?
The outcome was “inactive”.

Which outcome does the source give for `CCOP(=S)(OCC)SCS(=O)(=O)CC` here?
Its outcome is “inactive”.

Which outcome does the source give for `CC(C)(C)C(O)C(Oc1ccc(-c2ccccc2)cc1)n1cncn1` (stereo not given) here?
The outcome was “inactive”.

For `N#CCCSCCC#N`, which outcome is on record?
Its outcome is “inactive”.

With `COP(=O)(OC)SCn1c(=O)oc2cc(Cl)cnc21` as the compound, how does the outcome read?
The outcome was “inactive”.

With `ClC(Cl)=C(c1ccc(Cl)cc1)c1ccc(Cl)cc1` as the compound, how does the outcome read?
Its outcome is “inactive”.

With `CC(C)(C)c1cc([N+](=O)[O-])cc(C(C)(C)C)c1O` as the compound, how does the outcome read?
Its outcome is “inactive”.

Which outcome does the source give for `Oc1ccc(I)cc1` here?
The outcome was “inactive”.

Which outcome does the source give for `N#Cc1ccccc1N` here?
Its outcome is “inactive”.

With `CC(=O)C(Cl)(Cl)Cl` as the compound, how does the outcome read?
Its outcome is “inactive”.

With `CNC(C)Cc1ccc2c(c1)OCO2` (stereo not given) as the compound, how does the outcome read?
Its outcome is “inactive”.

With `CC(C)CCCCCOC(=O)c1ccccc1C(=O)OCCCCCC(C)C` as the compound, how does the outcome read?
Its outcome is “inactive”.
